Rows were chosen to be rich in hits. Some 2.2% of all compounds tested hit in one or more screens of this group.
TWEAK-Fn14 inh: TWEAK-Fn14 signaling inhibition. TWEAK-stimulated Fn14 reporter cells, luciferase luminescence, 8 h. inhibition, % at 10 µM. actives 2% (n = 360,000); in the data active = inhibition above about 50%
HSP90 refold inh: inhibitors of HSP90 luciferase refolding in rabbit reticulocyte lysate. actives 0.91% (n = 290,000). luciferase refolding luminescence, 3 h. inhibition, % at 5.6 µM. AID 1789;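 active = inhibition above the screen-wide mean plus 3 SD, computed separately per campaign, cut at about 16% in these data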;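 note: 0% = DMSO wells and 100% = 60 µM geldanamycin wells; inhibitors lower the luminescence because luciferase stays unfolded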
LGR2 inh: inhibitors of bursicon-induced Drosophila LGR2 receptor cAMP signaling; AID 720647; HEK293 LGR2, CRE-luciferase, bursicon-stimulated, 4 h; actives 0.35% (n = 380,000); inhibition, % at 9.99 µM;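 active = drop in luminescence signal, shown as inhibition above about 50% in the replicate tests, limit read from the data, passing the limit was not always enough; inconclusive = probably only some replicates passing the limit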;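 note: agonist challenge used bursicon conditioned medium at about half maximal strength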
TROY NFkB inh: TROY signaling inhibition | Q293 LMP1-TROYcd NF-kB luciferase reporter, 4 h | inhibition, % at 10 µM | actives 0.98% (n = 360,000) | AID 1347056;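 active = compounds whose plate-normalised and pattern-corrected inhibition of the luciferase reporter signal at the single screening dose is 50% or more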
Starred values were filed as active, the others as inactive; ? = inconclusive; · = not tested or not shown.

SMILES	TWEAK-Fn14 inh	HSP90 refold inh	LGR2 inh	TROY NFkB inh
Cc1ccc(-c2ccc3c(c2)O[C@@H](CN(C)Cc2ccc(F)cc2)[C@H](C)CN([C@@H](C)CO)S3(=O)=O)cc1	·	·	0	·
O=C(c1ccc(F)cc1)N1CC(=O)N2[C@H](CO)[C@@H](c3ccc(C#Cc4ccc(F)cc4)cc3)[C@@H]2C1	·	·	-4	·
N#Cc1c(F)cccc1N1CCOCC1	87*	-3	·	·
O=C1C(=Cc2ccc(Cl)cc2)CCc2ccccc21	70*	·	-1	54*
C[C@H]1CN([C@@H](C)CO)C(=O)c2cc(C#Cc3ccccc3F)cnc2O[C@H]1CN(C)C(=O)C1CCC1	·	·	0	·
O=C(NCCc1cn2ccccc2n1)c1cc(COc2ccc3ncccc3c2)on1	66*	3	20	41
CCCC#Cc1ccc2c(c1)O[C@@H](CN(C)CC1CCOCC1)[C@H](C)CN([C@H](C)CO)S2(=O)=O	·	·	16	·
COC(=O)c1ccc(COc2cccn3c(N(C)C(=O)CCC4CCCC4)c(C)nc23)cc1	52*	·	1	45
CCC(=O)N1[C@H](CO)[C@@H]2c3ccccc3N(C(=O)c3ccc4c(c3)OCO4)C[C@@H]21	·	·	0	·
C[C@H]1CN([C@@H](C)CO)C(=O)c2cc(C#CCN(C)C)cnc2O[C@H]1CN(C)C(=O)Nc1ccccc1F	·	·	-1	·
COC(=O)c1ccc(COc2ccc(/C=N/Nc3cccc(C(=O)O)c3)cc2)cc1	22	23*	-43	-17
C[C@@H]1CN([C@H](C)CO)S(=O)(=O)c2ccc(-c3ccc(F)cc3)cc2O[C@@H]1CN(C)C(=O)C1CCCCC1	·	·	11	·
CC(=O)c1ccc(NC(=O)c2ccc3c(=O)n4c(nc3c2)CCCCC4)cc1	14	-2	1	4
Cc1noc2ncnc(Sc3ccccc3Cl)c12	17	5	28	54*
O=C(c1ccc(COc2ccc(Br)cc2)o1)N1N=C(C(F)F)CC1(O)C(F)F (stereo not drawn)	24	-2	·	36
Cc1nn(-c2ccccc2)c(Cl)c1/C=N/Nc1ccc(S(=O)(=O)Nc2ccccc2C(=O)O)cc1[N+](=O)[O-]	-4	-2	-5	52*
COc1ccc2c(c1)CC/C(=C\c1ccc(OC)c(Cn3cccn3)c1)C2=O	59*	3	·	44
CCOC(=O)CNC(=O)CSc1ccc(-c2nc3ccccc3[nH]2)cn1	14	-3	-10	0
COc1ccc(-n2c(Cc3cccn3C)nnc2SCC(=O)Nc2ccc(Cl)cc2)cc1	50*	2	-4	15
COc1cc2nc(NC(=O)c3ccco3)sc(=O)c2cc1OC	71*	-3	19	-5
C=CCN1C=CC(=C/C=C(/C#N)C(=O)OCC)C=C1	50*	2	·	-22
CCC1(C)Cc2ccccc2-c2nc(NCCO)n(-c3ccc(C)cc3)c(=O)c21 (stereo not drawn)	42	5	·	54*
CCC(=O)Nc1ccc2c(c1)OC[C@@H](C)N(C(=O)NC(C)C)C[C@H](C)[C@H](OC)CN(C)C2=O	·	·	-8	·
CC(=O)c1cccc(NC(=O)N2CCCC2C(=O)Nc2cccc(C)c2)c1 (stereo not drawn)	66*	0	·	12
COc1cccc(/C=C/C(=O)OCC(=O)c2ccc(C)c(C)c2)c1OC	-21	·	-12	6
SMILES	TWEAK-Fn14 inh	HSP90 refold inh	LGR2 inh	TROY NFkB inh
COc1ccc(NC(=O)Nc2ccc3c(c2)C(=O)N([C@@H](C)CO)C[C@H](C)[C@H](CN(C)C(=O)NC(C)C)OCCCC[C@@H](C)O3)cc1	·	·	8	·
CCCCC(=O)Nc1nc(C)c(-c2csc(Nc3ccccc3OC)n2)s1	-1	3	-20	-27
Cc1ccc(C2=NNC(c3cccc(F)c3)S2)cc1 (stereo not drawn)	65*	5	·	54*
CC(C)(C)NC(=O)c1ccc2c(c1)CCO2	-21	1	0	-13
COc1cc(NC(=O)c2cc(-c3ccccc3)nc3c2cnn3C(C)C)cc(OC)c1OC	55*	·	·	23
Cc1ccc(N2CC3=C(C2=O)C(c2ccccc2)NC(=O)N3C)cc1 (stereo not drawn)	2	-1	·	6
COC(=O)c1ccc(-c2nc(-c3cccs3)no2)cc1	92*	5	84*	64*
OC(CN1CCOCC1)Cn1c2ccccc2c2ccccc21 (stereo not drawn)	-10	-1	5	4
O=C(Nc1nc(-c2ccccc2)cs1)C1COc2ccccc2O1 (stereo not drawn)	8	3	·	·
COc1ccccc1NS(=O)(=O)c1cccc(NC(=O)Nc2ccc(Cl)cc2)c1	84*	0	32	59*
COCC(=O)Nc1ccc2c(c1)[C@H]1C[C@H](CC(=O)NC3CCCCC3)O[C@H](CO)[C@H]1O2	·	·	-9	·
O=C(Nc1nc2ccc(Cl)cc2s1)c1ccco1	58*	15	·	7
COc1ccc(Cn2c(C3CCCCC3)nc3c(c(=O)c4ccccc4n3C)c2=O)cc1	·	2	·	·
Cc1oc(-c2cccc(Cl)c2)nc1CN(C)C1CCOC1 (stereo not drawn)	-8	1	-4	-14
COc1ccc(-n2cccc2C=O)cc1OC	-1	3	·	-16
COc1ccc(/C=N/NC(=O)c2nn(-c3ccc(Cl)cc3)c(=O)c3c(N)scc23)cc1	12	5	·	-22
Nc1ncn([C@@H]2O[C@H](CO)[C@@H](O)[C@H]2O)c(=O)n1	72*	·	?	28
C#CCOCCOCCOCCNc1nc(N2CCN(C(=O)CCCCCCCCCCNC(=O)Cn3cc(C[C@@H](C)O)nn3)CC2)nc(N2CCN(C(=O)CCCCCCCCCCNC(=O)[C@@H]([C@H](C)O)n3cc(C)nn3)CC2)n1	84*	·	·	-19
COc1ccc(C(=O)NNC(=O)c2ccccn2)cc1	102*	75*	·	87*
Cc1ccc(-c2cc(=O)c3cc(C)ccc3[nH]2)cc1	67*	12	53*	16
CCOC(=O)c1c(-c2ccc(C)o2)csc1NC(=O)CN1CCCCC1	54*	3	4	9
O=C(CCS(=O)(=O)c1ccc(Cl)cc1)N1CCCc2ccccc21	53*	10	0	65*
O=[N+]([O-])c1ccc(O)c(/C=N/Nc2ccccc2Cl)c1	11	-2	33	69*
Cc1[nH]c2ccccc2c1/C=C/c1nc2ccccc2c(=O)n1CCO	13	-7	35	55*
O=c1[nH]c2cc([N+](=O)[O-])ccc2c2ccccc12	-44	·	-11	-21
C=CCN1C(=O)N(/C=C/C)c2cccc3cccc1c23	13	0	·	56*
COc1ccc(NC(=O)N2CCCCN3[C@@H](CO)[C@@H](c4ccc(-c5ccccc5C)cc4)[C@@H]3C2)cc1	·	·	10	·
O=C(CSc1nc2ccccc2o1)Nc1nc2ccc(Br)cc2s1	-29	1	·	5
Cc1ccc(C(=O)N/N=C(/CC(=O)c2cccs2)C(F)(F)F)cc1	0	-2	-15	53*

Screens: PubChem, several laboratories
